# Experimental data taken from PubChem BioAssay.
# The source made the active and inactive calls.
# Legend:
# Albumin (Bos taurus) = Albumin (Bos taurus) (UniProt P02769); experiment: bovine serum albumin binders on microarray, profiling panel, artefact control for SMM control protein annotation, biochemical, small-molecule microarray, Alexa647 label, 635/667 nm fluorescence (AID 1118); details: BSA-A647 binding, fluorescence 635 nm, higher = more signal;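 also: score merges 667 nm emission intensity and signal-to-noise per printed compound spot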
# [1] = small-molecule microarray binders of probe aXIP, primary screen, biochemical, NeuroSMM set, 635/667 nm fluorescence (AID 1119); details: higher = more signal, called active from +8 up or from −8 down;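 also: probe is the protein aXip251-270 applied at 1 µg/mL to compound-printed slides; binding of probe to printed compounds measured as 667 nm fluorescence plus signal to noise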
# [2] = small-molecule binders of probe aNOTCH3, primary screen, biochemical, small-molecule microarray, 635/667 nm fluorescence (AID 1120); details: higher = more signal;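 also: probe is a biotin-tagged antibody raised against NOTCH3 rather than NOTCH3 protein; score merges spot fluorescence near 667 nm with spot signal to noise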
# [3] = small-molecule binders of probe aNOTCH2, primary screen, biochemical, small-molecule microarray, 635/667 nm fluorescence (AID 1121); details: higher = more signal;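 also: score merges feature fluorescence read at 667 nm with its signal to noise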
# [4] = biological target: Carbonic anhydrase 2 (Homo sapiens) (UniProt P00918); experiment: CAII small-molecule binders, profiling panel, biochemical, small-molecule microarray, Alexa647-labelled CAII (AID 1122); details: CAII-A647 binding fluorescence, higher = more signal
# [5] = COS7 lysate on small-molecule microarray, probe aHis, 635 nm (AID 1123); details: COS7 cell lysate, fluorescence, higher = more signal;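 also: z-score combines 667nm fluorescence intensity with signal-to-noise per printed compound spot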
# [6] = compound binding in COS7 lysate, probe aLAP1, primary screen, cell lysate, small-molecule microarray (AID 1124); details: probe aLAP1, fluorescence, higher = more signal;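 also: lysate comes from COS7 cells expressing LAP1 and is applied at 0.3 µg/mL; score merges spot fluorescence near 667 nm with signal-to-noise over triplicate slides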
# Sam68 (KHDRBS1) = experiment: Sam68 small-molecule binders, primary screen, biochemical, small-molecule microarray, 635 nm fluorescence (AID 1125); details: small-molecule microarray binding, higher = more signal;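 also: score merges 667 nm channel intensity with signal to noise over triplicate slides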
# [7] = tested on: Chordin-like protein 2 (CHRDL2); experiment: CHRDL2 small-molecule binders, primary screen, biochemical, small-molecule microarray, 635 nm fluorescence (AID 1126); details: small-molecule microarray binding, fluorescence 635 nm; higher = more signal;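 also: printed compound slides probed with Chrdl2 protein at 4 µg/mL for 1 h at 4 C; score merges 667 nm emission intensity with signal to noise over three replicate slides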
# [8] = biological target: Concanavalin-A (Canavalia ensiformis) (UniProt P02866); experiment: ConA small-molecule binders, primary screen, artefact control for SMM control protein annotation, biochemical, small-molecule microarray, Alexa647 label, 635 nm (AID 1127); details: ConA-A647 binding fluorescence, higher = more signal;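 also: z combines 667 nm emission intensity with signal-to-noise across three replicate slides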
# [9] = anti-His antibody binders, primary screen, artefact control for SMM control protein annotation, biochemical, small-molecule microarray, 635 nm fluorescence (AID 1128); details: anti-His Alexa647 antibody binding, higher = more signal;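 also: score merges feature fluorescence with signal-to-noise for each printed compound spot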
# [10] = tested on: Human papillomavirus type 1a E7 protein (residues 1-88); experiment: HPV1a E7 small-molecule binders, primary screen, biochemical, small-molecule microarray, residues 1-88, 635 nm (AID 1129); details: small-molecule microarray binding, fluorescence 635 nm; higher = more signal
# [11] = biological target: Focal adhesion kinase 1 (Homo sapiens) (UniProt Q05397); experiment: small-molecule microarray binders of FAK, primary screen, biochemical, 635/667 nm fluorescence, BSA, DTT (AID 1130); details: PTK2 binding, 635 nm fluorescence, higher = more signal;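 also: composite of spot emission at 667 nm and signal to noise over triplicate slides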
# [12] = tested on: Fibrinogen (Alexa647-labelled); experiment: fibrinogen binders on compound microarrays, profiling panel, artefact control for SMM control-protein annotation, biochemical, small-molecule microarray, 635/667 nm fluorescence (AID 1131); details: fibrinogen-A647 binding fluorescence, higher = more signal;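 also: z-score merges 667 nm fluorescence with per-spot signal-to-noise over triplicate slides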
# [13] = biological target: Follistatin (Homo sapiens) (UniProt P19883); experiment: follistatin binders on small-molecule microarrays, primary screen, biochemical, small-molecule microarray, 635/667 nm fluorescence (AID 1132); details: FST binding, 635 nm fluorescence, higher = more signal
# [14] = biological target: Fibroblast growth factor 2 (Homo sapiens) (UniProt P09038); experiment: FGF2 binders on small-molecule microarrays, primary screen, biochemical, small-molecule microarray, 635/667 nm fluorescence (AID 1133); details: small-molecule microarray binding, FGF2, fluorescence 635/667; higher = more signal
# [15] = mitochondrial membrane potential change in A549 cells, profiling panel, cell-based, JC-1 fluorescence, basal, 24 h, 100 nL (AID 1138); details: higher = more signal;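 also: A549 lung adenocarcinoma cells under basal conditions with no added stimulus; test concentration not given here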
# Lefty1 = Lefty1 binders on small-molecule microarrays, primary screen, biochemical, small-molecule microarray, 635/667 nm fluorescence (AID 1139); details: small-molecule microarray binding, fluorescence 635/667; higher = more signal
# [16] = tested on: wheat germ agglutinin (Triticum aestivum), Alexa647-labelled; experiment: wheat germ agglutinin binders on compound microarrays, profiling panel, artefact control for SMM control-protein annotation, biochemical, small-molecule microarray, 635/667 nm fluorescence (AID 1140); details: WGA-A647 binding, 635 nm fluorescence, higher = more signal;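 also: score merges 667 nm feature emission with signal to noise over triplicate slides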
# [17] = biological target: Luciferin 4-monooxygenase (Photinus pyralis) (UniProt P08659); experiment: firefly luciferase enzyme inhibitors, primary screen, biochemical, luminescence, purified enzyme, 2006 set (AID 1141); details: SteadyGlo luminescence, 30 min, higher = more signal, called active from +8 up or from −8 down;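 also: cell-free assay with purified firefly luciferase at 100 ng per well in PBS; test concentration not given here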
# Luciferin 4-monooxygenase (Photinus pyralis), sequence (P08659 whole entry, looked up): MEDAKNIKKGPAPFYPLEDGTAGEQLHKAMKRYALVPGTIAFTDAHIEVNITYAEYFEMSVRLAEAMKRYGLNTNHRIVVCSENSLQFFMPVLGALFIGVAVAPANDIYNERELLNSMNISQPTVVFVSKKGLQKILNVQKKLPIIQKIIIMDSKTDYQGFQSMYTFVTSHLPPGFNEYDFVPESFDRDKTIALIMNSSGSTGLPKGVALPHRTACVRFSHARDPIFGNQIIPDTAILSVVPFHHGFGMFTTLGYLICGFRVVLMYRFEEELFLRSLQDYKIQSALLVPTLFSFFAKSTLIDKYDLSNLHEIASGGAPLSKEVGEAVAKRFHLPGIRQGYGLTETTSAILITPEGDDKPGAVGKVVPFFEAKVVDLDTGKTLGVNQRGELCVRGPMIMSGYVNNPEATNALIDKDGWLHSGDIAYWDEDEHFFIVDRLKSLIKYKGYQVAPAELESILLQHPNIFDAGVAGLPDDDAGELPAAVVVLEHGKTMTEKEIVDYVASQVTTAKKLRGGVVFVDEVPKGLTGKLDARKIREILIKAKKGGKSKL
# Follistatin (Homo sapiens), sequence (P19883 whole entry, looked up): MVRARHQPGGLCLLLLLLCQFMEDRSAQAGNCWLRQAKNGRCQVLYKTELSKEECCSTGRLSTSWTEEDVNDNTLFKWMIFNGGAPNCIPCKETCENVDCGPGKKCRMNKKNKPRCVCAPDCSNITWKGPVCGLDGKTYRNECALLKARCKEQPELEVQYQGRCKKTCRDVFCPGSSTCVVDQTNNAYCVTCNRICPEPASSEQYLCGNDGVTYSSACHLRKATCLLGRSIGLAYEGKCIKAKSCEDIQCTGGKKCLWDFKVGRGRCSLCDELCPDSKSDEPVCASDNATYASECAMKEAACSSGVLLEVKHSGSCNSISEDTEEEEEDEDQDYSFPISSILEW
# Focal adhesion kinase 1 (Homo sapiens), sequence (Q05397 whole entry, looked up): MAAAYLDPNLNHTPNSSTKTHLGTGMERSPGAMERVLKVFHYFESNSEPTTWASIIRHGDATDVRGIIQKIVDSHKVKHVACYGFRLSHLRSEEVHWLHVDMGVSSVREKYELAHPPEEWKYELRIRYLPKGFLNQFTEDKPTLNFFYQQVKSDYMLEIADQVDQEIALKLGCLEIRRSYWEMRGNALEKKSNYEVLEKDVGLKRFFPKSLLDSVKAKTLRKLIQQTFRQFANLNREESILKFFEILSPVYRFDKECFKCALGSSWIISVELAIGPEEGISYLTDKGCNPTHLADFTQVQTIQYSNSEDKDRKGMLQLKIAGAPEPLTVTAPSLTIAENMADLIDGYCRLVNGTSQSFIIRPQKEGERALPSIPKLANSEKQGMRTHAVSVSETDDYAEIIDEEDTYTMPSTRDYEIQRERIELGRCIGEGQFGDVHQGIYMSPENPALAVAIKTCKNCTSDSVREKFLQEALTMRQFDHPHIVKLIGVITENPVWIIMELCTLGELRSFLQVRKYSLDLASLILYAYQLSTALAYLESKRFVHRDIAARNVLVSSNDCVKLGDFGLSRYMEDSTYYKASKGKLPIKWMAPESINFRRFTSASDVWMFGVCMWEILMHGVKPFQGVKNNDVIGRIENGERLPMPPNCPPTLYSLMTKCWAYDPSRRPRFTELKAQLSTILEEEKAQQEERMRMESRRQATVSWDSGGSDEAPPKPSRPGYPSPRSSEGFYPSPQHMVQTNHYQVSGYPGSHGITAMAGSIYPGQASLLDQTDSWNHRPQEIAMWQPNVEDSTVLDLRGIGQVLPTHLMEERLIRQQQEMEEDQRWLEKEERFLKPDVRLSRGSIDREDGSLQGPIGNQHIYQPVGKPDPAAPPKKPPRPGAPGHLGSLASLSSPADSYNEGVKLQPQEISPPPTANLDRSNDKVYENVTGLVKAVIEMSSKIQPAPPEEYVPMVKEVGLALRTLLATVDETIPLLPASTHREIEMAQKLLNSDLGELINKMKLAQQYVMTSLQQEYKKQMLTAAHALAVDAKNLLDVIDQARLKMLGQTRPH
# Fibroblast growth factor 2 (Homo sapiens), sequence (P09038 whole entry, looked up): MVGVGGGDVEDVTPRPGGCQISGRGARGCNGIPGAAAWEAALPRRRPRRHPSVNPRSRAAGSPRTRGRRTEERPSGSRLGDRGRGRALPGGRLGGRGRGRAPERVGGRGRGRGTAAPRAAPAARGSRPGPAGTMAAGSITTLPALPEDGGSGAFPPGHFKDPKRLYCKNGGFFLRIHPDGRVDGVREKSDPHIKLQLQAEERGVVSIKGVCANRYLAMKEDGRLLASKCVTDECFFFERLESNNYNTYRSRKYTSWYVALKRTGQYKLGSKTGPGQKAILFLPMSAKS
# Concanavalin-A (Canavalia ensiformis), sequence (P02866 whole entry, looked up): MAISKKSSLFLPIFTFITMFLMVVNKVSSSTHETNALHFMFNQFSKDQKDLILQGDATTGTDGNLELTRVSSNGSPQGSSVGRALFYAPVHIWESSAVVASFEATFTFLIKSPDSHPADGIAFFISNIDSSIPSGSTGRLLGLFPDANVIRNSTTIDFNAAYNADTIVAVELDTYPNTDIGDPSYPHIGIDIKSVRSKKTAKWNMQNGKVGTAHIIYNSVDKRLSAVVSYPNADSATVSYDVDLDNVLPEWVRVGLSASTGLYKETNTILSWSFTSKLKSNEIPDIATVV
# Albumin (Bos taurus), sequence (P02769 whole entry, looked up): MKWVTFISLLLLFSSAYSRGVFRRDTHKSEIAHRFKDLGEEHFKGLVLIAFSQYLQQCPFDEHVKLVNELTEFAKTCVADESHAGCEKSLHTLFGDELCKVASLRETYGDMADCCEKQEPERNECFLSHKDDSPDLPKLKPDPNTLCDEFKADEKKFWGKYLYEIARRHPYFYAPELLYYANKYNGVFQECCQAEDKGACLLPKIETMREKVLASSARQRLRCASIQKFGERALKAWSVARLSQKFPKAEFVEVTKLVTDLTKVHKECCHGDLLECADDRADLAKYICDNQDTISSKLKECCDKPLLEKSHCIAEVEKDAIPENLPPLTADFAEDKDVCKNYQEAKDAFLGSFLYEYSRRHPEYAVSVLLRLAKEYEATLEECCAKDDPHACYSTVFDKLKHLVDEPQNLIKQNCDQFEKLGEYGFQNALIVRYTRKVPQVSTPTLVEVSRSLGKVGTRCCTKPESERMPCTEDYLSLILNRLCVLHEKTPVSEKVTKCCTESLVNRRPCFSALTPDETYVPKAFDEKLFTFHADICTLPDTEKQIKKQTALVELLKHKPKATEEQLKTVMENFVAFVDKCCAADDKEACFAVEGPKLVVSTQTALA
Structure (SMILES),composite z-score (Albumin (Bos taurus)),composite Z-score [1],composite z-score [2],composite z-score [3],composite z-score [4],composite z-score [5],composite z-score [6],composite z-score (Sam68 (KHDRBS1)),composite z-score [7],composite z-score [8],composite z-score [9],composite z-score [10],composite z-score [11],composite z-score [12],composite z-score [13],composite z-score [14],z-score [15],composite z-score (Lefty1),composite z-score [16],z-score [17]
CCCNC(=O)[C@@]1(Sc2ccc(C)cc2)CC(=O)N(Cc2cc(C(F)(F)F)cc(C(F)(F)F)c2)[C@@H]1c1ccc(CO)cc1I,0.502,0.414 (inactive),-0.125,0.0042,0.883,0.918,0.349,0.354,-0.605,-0.12,-0.187,-0.574,-0.101,-0.0242,-0.0247,-1.22,-0.283,-0.487,-0.405,-0.839 (inactive)
C=CCC(OC(C)=O)[C@@H]1[C@@H](N(Cc2ccc(-c3ccccc3)cc2)C(=O)c2ccc(-c3ccccc3)cc2)c2cc(OCCCO)ccc2N1C(=O)c1ccc(-c2ccccc2)cc1 (stereo not given in full),0.0452,-0.254 (inactive),0.11,0.0086,-0.0914,0.57,-0.0163,-0.821,0.0312,-0.473,-0.726,0.274,0.63,-0.705,0.288,-0.215,2.51,-0.418,0.0316,-1.15 (inactive)
C=CCC(OC(C)=O)[C@@H]1[C@@H](N(Cc2cc3ccccc3o2)C(=O)c2ccc(-c3ccccc3)cc2)c2cc(OCCCO)ccc2N1C(=O)c1ccc(-c2ccccc2)cc1 (stereo not given in full),0.327,-0.474 (inactive),0.061,-0.148,0.301,0.568,0.0482,-0.19,-0.333,-0.395,-0.853,-0.43,0.25,-0.796,0.227,-0.109,2.56,-0.147,-0.316,-1.02 (inactive)
O=C(O)[C@H]1C[C@H]2C(=O)N[C@@H](Cc3ccccc3)C(=O)N2[C@H]1c1ccc(O)cc1,-0.728,1.09 (inactive),-0.0918,-0.0415,0.659,1.88,0.414,1.08,-0.372,0.956,1.19,-0.514,0.171,-0.0232,1.26,0.677,1.2,0.438,0.302,-1.3 (inactive)
COC(=O)C(CC#Cc1ccc2c(c1)[C@]1(C(=O)N2)[C@H](c2ccccc2OCCO)N2[C@H](c3ccccc3)[C@H](c3ccccc3)OC(=O)[C@H]2[C@@H]1C(=O)N1CCCCCCC1)C(=O)OC,-0.314,8.74 (active),2.02,1.1,1.03,4.9,1.41,1.33,1.66,0.773,0.925,1.35,4.83,0.0834,1.56,-0.0426,0.547,1.73,1.66,-1.08 (inactive)
COc1ccc([Si](C)(C)[C@H]2[C@H](CC(=O)N3Cc4ccccc4C[C@H]3CO)O[C@@]3(C(=O)N(Cc4cccc(N5C(=O)COc6ccccc65)c4)c4ccccc43)[C@@H]2C)cc1,-0.534,0.373 (inactive),0.0297,-0.102,0.635,1.97,-0.245,1.02,1.38,1.16,1.57,0.671,0.81,0.585,1.17,1.6,0.388,1.44,0.862,-0.961 (inactive)
O=C1c2ccccc2[C@](Cc2ccccc2I)(C(=O)O)[C@H](c2ccc(CO)cc2)N1Cc1ccccc1Cl,0.953,1.61 (inactive),-0.014,-0.0633,0.608,2.24,1.07,1.3,-0.912,0.944,1.99,1.19,1.04,-0.113,0.0645,-0.354,0.712,0.0911,0.507,-1.28 (inactive)
COC(=O)C(CC#Cc1ccc2c(c1)[C@]1(C(=O)N2)[C@H](C(N)=O)[C@H]2C(=O)O[C@H](c3ccccc3)[C@H](c3ccccc3)N2[C@@H]1c1ccc(O)cc1)C(=O)OC,0.201,0.0742 (inactive),0.122,0.0286,0.803,1.15,0.478,-0.942,-1.33,-1.92,0.62,-0.328,0.418,-1.59,-0.919,-0.292,-1.07,-0.861,-0.3,-1.43 (inactive)
C=CCN1C(=O)[C@@]2(O[C@@H](CCO)[C@H]([Si](C)(C)c3ccc(OC)cc3)[C@H]2C)c2cc(N(C=O)c3ccccc3)ccc21,0.377,0.459 (inactive),-0.0918,-0.0895,0.246,0.396,0.222,0.807,-0.332,0.67,1.03,0.721,-0.115,0.373,0.203,0.0479,-0.688,0.124,0.918,-1.66 (inactive)
O=C1c2ccccc2C(=O)c2cc([C@H]3Oc4ccccc4S(=O)(=O)N4CCC[C@@H]34)ccc21,-0.791,-0.228 (inactive),-0.227,-0.0933,-0.157,-0.319,-0.235,-1.02,-0.504,-2.59,-1.02,-0.551,-0.953,-0.91,-1.07,-0.533,1.18,-0.534,-1.26,-1.04 (inactive)
